An excerpt weighted towards active compounds, which were near 10% of everything screened.
CtBP-E1A blk: qHTS Assay for Inhibitors of the CtBP/E1A Interaction; AlphaScreen GST-E1A/His-CtBP binding, 1536-well; active compounds read low; AID 651724, 2012; CtBP / adenovirus E1A interaction (AlphaScreen); hit rate 0.49% among 340,000; activity change, % (test concentration not listed); in the data active means activity change below about -65%; inconclusive means mostly about -30% to -63%; further: on the % scale 0 is the no-effect control and ±100 the full control effect
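Homogeneous bead-based format: GST-tagged E1A captured on glutathione donor beads, His-tagged CtBP on nickel acceptor beads; compounds precede bead addition by 2 h at 37 °C.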
HP1b chromo inh: HTS for Inhibitors of HP1-beta Chromodomain Interactions with Methylated Histone Tails; Chromobox protein homolog 1 (Homo sapiens), P83916; AID 540317, 2011; hit rate 0.56% among 390,000; AlphaScreen HP1-beta / biotin-H3K9me3 peptide binding; Potency, µM (doses to about 114 µM), for the others: top-dose activity change, negative = inhibition, hits mostly inhibitors; further: potency means the concentration at half of the fitted maximal effect; nearly all actives have a fitted effect of over 70% in size
Target sequence (P83916 whole entry, looked up): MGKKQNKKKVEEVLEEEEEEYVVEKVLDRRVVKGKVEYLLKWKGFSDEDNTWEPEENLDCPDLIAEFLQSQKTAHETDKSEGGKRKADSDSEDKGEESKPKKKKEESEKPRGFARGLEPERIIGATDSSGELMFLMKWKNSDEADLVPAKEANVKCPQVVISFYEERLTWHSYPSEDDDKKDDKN
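Compound inhibition of the preformed complex between 50 nM HP1-beta and 50 nM biotinylated H3K9me3 peptide was read by AlphaScreen. Buffer was PBS pH 7.4 with 0.01% Tween-20. Incubations ran 30 min at room temperature, with 10 ug/mL donor/acceptor beads.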
BAZ2B block: qHTS Assay for Inhibitors of BAZ2B; Bromodomain adjacent to zinc finger domain protein 2B (Homo sapiens), Q9UIF8; AlphaScreen BAZ2B-H3K14Ac peptide displacement; hit rate 4.4% among 360,000; Potency, µM (titrated, usually from 114 µM), without a hit: top-dose activity change, negative = inhibition, hits mostly inhibitors; AID 504333, 2011; further: potency means the concentration at half of the fitted maximal effect; on the % scale 0 is the no-effect control and ±100 the full control effect; nearly all actives have a fitted effect of over 60% in size
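Compounds, titrated to a top concentration of 110 uM, were incubated 30 min at room temperature with preformed BAZ2B/acetyl-K14 H3 peptide complex (50 nM each). Proximity signal was measured by AlphaScreen after 20 min with beads.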
G9a block: qHTS Assay for Inhibitors of Histone Lysine Methyltransferase G9a; Histone-lysine N-methyltransferase EHMT2 (Homo sapiens), Q96KQ7; G9a H3K9 monomethylation, AlphaScreen, 2 h; Potency, µM (top dose mostly 102 µM), for inactives: at the highest dose activity, negative = inhibition, hits mostly inhibitors; hit rate 8.8% among 350,000; AID 504332, 2011; further: potency means the concentration at half of the fitted maximal effect; on the % scale 0 is the no-effect control and ±100 the full control effect; nearly all actives have a fitted effect of over 75% in size
Target sequence (Q96KQ7 913-1193 limits assumed): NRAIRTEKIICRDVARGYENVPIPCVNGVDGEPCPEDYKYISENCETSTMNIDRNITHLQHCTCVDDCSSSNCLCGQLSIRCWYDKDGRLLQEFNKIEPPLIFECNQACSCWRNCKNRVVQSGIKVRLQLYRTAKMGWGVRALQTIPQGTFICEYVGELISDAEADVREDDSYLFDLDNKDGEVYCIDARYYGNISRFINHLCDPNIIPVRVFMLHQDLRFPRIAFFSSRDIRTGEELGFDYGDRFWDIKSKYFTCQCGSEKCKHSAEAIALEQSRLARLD
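Quantitative HTS format: methyltransferase activity on a biotin-tagged H3K9 peptide is measured by AlphaScreen, using a rabbit anti-monomethyl-H3K9 antibody with streptavidin donor and anti-IgG acceptor beads. Final levels are 20 nM enzyme, 500 nM peptide, 20 uM SAM; 2 h RT.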
Six1-Eya2 blk: qHTS Assay for Inhibitors of the Six1/Eya2 Interaction. activity change, % (test concentration not listed). Homeobox protein SIX1 (Homo sapiens) + Protein phosphatase EYA2 (Homo sapiens), …. hit rate 0.56% among 360,000. AlphaScreen GST-Six1/His-Eya2 binding, biochemical; active compounds read low. AID 651725, 2012; in the data active means activity change below about -65%; inconclusive means mostly about -30% to -63%; further: on the % scale 0 is the no-effect control and ±100 the full control effect
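Six1/Eya2 binding was read as AlphaScreen signal after compounds were pinned into GST-Six1 plus His-tagged Eya2 (5X stock 250/500 nM) in pH 8.0 Tris/NaCl/TCEP buffer, beads added, then incubated 1 h, 37 C, dark.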
JMJD2A Tudor: qHTS Assay for Inhibitors of JMJD2A-Tudor Domain. Lysine-specific demethylase 4A (Homo sapiens), O75164. AlphaScreen JMJD2A-Tudor / H3K4me3 peptide binding. Potency, µM (doses to about 114 µM), inactives show at the top dose activity change, negative = inhibition, most hits filed as inhibitors. hit rate 4.4% among 390,000. AID 504339, 2011; further: potency means the concentration at half of the fitted maximal effect; on the % scale 0 is the no-effect control and ±100 the full control effect; nearly all actives have a fitted effect of over 50% in size
* hit, by the source's call; ? = inconclusive; . = no result given; [ ] = another dose, or the depositor's remark. Unless noted, the call rests on the fitted dose curve; in most records, active means well fitted inhibition curve with a large enough effect; inconclusive means small, poorly fitted or top-dose-only effect; inactive means no such curve, though single readings can be large or run the other way.

SMILES | CtBP-E1A blk | HP1b chromo inh | BAZ2B block | G9a block | Six1-Eya2 blk | JMJD2A Tudor
NC(=O)c1cc(S(=O)(=O)N2CCN(c3ccc(F)cc3)CC2)cs1 | . | 26% | 3% | -5%[59 µM] | . | 3%
COc1ccc(S(=O)(=O)N(C(C)=O)c2ccc(OC(C)=O)c3ccccc23)cc1[N+](=O)[O-] | . | 41% | 4% | 79µM* | -13 | -25%
Cc1ccc(-c2csc(/C(C#N)=C/Nc3ccc4c(c3)OCCO4)n2)cc1 | . | 18% | -22% | -14% | -2 | -21%
C=CCn1c(Cc2ccccc2)n[nH]c1=S | 0 | 23% | -5% | . | 4 | 3.5µM*
O=C(Nc1ccc(-c2cn3cccnc3n2)cc1)c1cc(Br)ccc1Cl | . | 43% | -16% | -1%[59 µM] | . | -12%
O=C(C[n+]1ccc(C(=O)N/N=C/c2ccc(O)cc2)cc1)c1ccccc1 | -14 | 34% | ? | 14µM* | -28 | -22%
CCNCC(=O)Nc1ccc(N2CCOCC2)cc1 | -14 | 19% | ? | ? | 7 | -16%
NS(=O)(=O)c1ccc(NC(=O)CN2CCc3ccccc32)cc1 | 0 | 36% | -3% | . | 25 | -4%
Fc1ccccc1N1CCN(CC2CCCCC2)CC1 | 7 | ? | 79µM* | 19%[0.501 µM] | 17 | 20µM*
COc1ccc(-n2cc(-c3ccccc3)c3c(NN4CCOCC4)ncnc32)cc1 | -8 | ? | ? | 50µM* | -10 | ?
COc1cc(OC)c2c(-c3ccccc3)cc(=O)oc2c1C(CCN1CCCC(C)C1)c1ccc2c(c1)OCO2 (stereo unspecified) | 10 | -36% | ? | -26%[59 µM] | -3 | 40µM*
CCCOc1ccc(S(=O)(=O)N2CCOCC2)cc1[N+](=O)[O-] | 2 | -7% | -15% | 0%[59 µM] | 5 | 89µM*
COCCn1c(Cc2ccccc2)nnc1SCC(=O)Nc1ccccc1 | 9 | 44% | -12% | . | 2 | -5%
COCCn1c(SCC(=O)NCCc2ccccc2)nnc1-c1ccco1 | -7 | 36% | -1% | 45µM* | -6 | -8%
CCOC(=O)c1sc(NNC(=O)c2ccc(C)cc2)nc1C | 0 | 38% | -3% | ? | 2 | -12%
O=C(C1CCOCC1)N1CCC(CO)(CCc2ccccc2)CC1 | 1 | 20% | 2% | ? | 2 | 0%
Nc1ccccc1SCC(=O)Nc1ccc(N2CCOCC2)cc1 | -2 | 27% | -32% | 45µM* | -3 | -14%
Cc1nnc(N/N=C/c2ccc(O)c([N+](=O)[O-])c2)[nH]c1=O | ? | 5% | -5% | 13%[59 µM] | ? | 3.2µM*
CCCSCCCNC(=O)C1CCN(C(=O)c2cnn(-c3ccccc3)c2-n2cccc2)CC1 | . | 17% | -12% | -8%[59 µM] | . | -18%
COc1ccc(OC)c2c1C(=O)C(Cl)=C(Cl)C2=O | 1 | 2.2µM* | 45µM* | . | -5 | 0.89µM*
O=C(Nc1ccccc1F)Nc1cccnc1Cl | -13 | -4% | . | . | -13 | -2%
CS(=O)(=O)Nc1cccc(-c2cn3c(n2)SCC3)c1 | . | ? | -34% | -32% | -28 | 56µM*
COc1cc(/C=C2\C(=O)N(c3ccccc3)N=C2C)ccc1Oc1ccc([N+](=O)[O-])cc1[N+](=O)[O-] | -29 | ? | 45µM* | ? | -21 | 25µM*
CCCCOC(=O)c1ccc(NC(=O)c2nn(C)cc2Br)cc1 | 3 | 103% | 8% | 10%[59 µM] | 5 | 6%[57.1 µM]
